PubChem BioAssay AID1117319 (Southern Research Institute, 2015)
Several values for one entry are separate records, joined by “and”; a condition that tells them apart may be missing. Identical values can stand only once. The whole screen tested about 260,000 compounds, of which about 1,500 (0.58%) were called active. About 5% were inconclusive and are not listed.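 How the source made its calls: active means inhibition above a set limit at one or more doses, reproduced on every date tested; inconclusive means results disagree between test dates, or hit never tested in dose response; inactive means the rest.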 Not all results are given here. Entries with a potency or affinity are not part of this list.

The compounds below were run against Virion infectivity factor (Human immunodeficiency virus type 1 group M subtype B (isolate BH10)) + Virion infectivity factor (Human immunodeficiency virus type 1 group M subtype B (isolate BRU/LAI)) + Virion infectivity factor (Human immunodeficiency virus type 1 group M subtype B (isolate PCV12)) + Virion infectivity factor (Human immunodeficiency virus type 1 group M subtype B (isolate HXB2)) + DNA dC->dU-editing enzyme APOBEC-3G (Homo sapiens) (UniProt P69720+P69721+P69722+P69723+Q9HC16) (assay: inhibitors of Vif binding to APOBEC3G peptide, primary screen, biochemical, TR-FRET, GST-Vif 1-94, biotin-A3G peptide, dose response retest (AID 1117319;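 further: Vif residues 1-94 fused to GST binding biotinylated APOBEC3G peptide 110-148; 0% = full assay without inhibitor and 100% = GST in place of GST-Vif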)). Conditions: stronger effect = higher value.

inhibition, inactive:
COc1ccc2nc(NC(=O)C3CCN(C(=O)c4ccc(F)cc4)CC3)sc2c1 -12.6%
CCc1oc(C(=O)OC)cc1CSC(=N)N -0.44%
Cc1cc2ccccn2c1C(=O)c1nc(NCc2ccccc2)ncc1Cl -3.29%
COc1cccc(C(=O)OCC(=O)Nc2ccc3c(c2)OCCO3)c1 -5.71%
CSc1ncccc1C(=O)OCC(=O)NC(=O)NCCC(C)C -2.12%
O=C(NCC(c1cccs1)N1CCOCC1)c1ccc(Br)o1 (stereo not drawn) 22.6%
CC(=O)Nc1ccc(S(=O)(=O)Nc2nccs2)cc1 -1.8%
COc1ccc(-c2nnc(Nc3ccc(S(=O)(=O)Nc4nccs4)cc3)c3ccccc23)cc1 12.6%
COC(=O)[C@H](C)NC(=O)Nc1ccccc1C(F)(F)F 8.61%
CNC(=O)C12CCC(C)(c3nc4cc(C)c(C)cc4nc31)C2(C)C (stereo not drawn) 2.01%
CCOC(=O)C1CCN(Cc2cnc(Oc3ccc(N)cc3)s2)CC1 3.48%
CCOC(=O)C1CCN(Cc2cnc(Oc3ccc(C(C)(C)C)cc3)s2)CC1 28.3%
Cc1cc(CNC(=O)CCc2nnc(CCCCc3ccccc3)o2)nn1C -5.35%
CN(C)c1ccc(C(=O)c2ccc(O)cc2O)cc1 -0.42%
Cc1ccc(-c2cc(Cc3ccc(N(C)C)cc3)c(=O)[nH]n2)cc1 -0.03%
O=C(Nc1ccc(Cl)cc1)C(c1ccccc1)N(CCO)CCO (stereo not drawn) -1.42%
COC(=O)c1ccc(CSc2nnc(-c3ccccc3)n2C)o1 2.37%
O=C(O)c1ccc(S(=O)(=O)c2ccccc2C(=O)O)c([N+](=O)[O-])c1 -4.06%
O=C(O)c1ccc(C(=O)c2cc([N+](=O)[O-])cc([N+](=O)[O-])c2)cc1 -9.99%
Cc1cc(C(=O)Nc2ccccc2Cc2ccccc2)no1 -1.05%
CCOC(=O)c1c(NC(=O)c2cccs2)sc(C)c1CC -1.19%
Cc1sc(NC(=O)c2cccs2)c(C(=O)OC(C)C)c1C 2.47%
O=C(O)/C(=C/c1ccc(Cl)c([N+](=O)[O-])c1)c1ccc(S(=O)(=O)N2CCCCC2)s1 19.6%
COc1c(C)cc(C(=O)C2CCCN(C(=O)c3cc(C)nc(C)n3)C2)cc1C (stereo not drawn) -12.6%
CCc1cccc(NC(=O)CN(C)S(=O)(=O)c2cccc3cccnc23)c1 5.83%
COc1c(O)cc2c(c1O)C(=O)CC(c1ccccc1)O2 (stereo not drawn) 2.35%
COc1cc(O)c(CCO)c2c1C(=O)C[C@@H](C)O2 1.87%
O=C(NCc1cccnc1)c1ccc(CS(=O)(=O)Cc2ccc(Cl)cc2)o1 21.4%
Cc1noc(C)c1S(=O)(=O)N1CCC(C(=O)NC2CCN(Cc3ccccc3)CC2)CC1 28.3%
CCc1cccc(NC(=O)C2CCN(S(=O)(=O)c3c(C)noc3C)CC2)c1 -1.11%
CCCCn1c(SCC(=O)c2ccc(OCC)cc2)nc2cc(S(N)(=O)=O)ccc21 3.73%
CN1CC(=O)N(CC(=O)Nc2ccc(Cl)c(C(F)(F)F)c2)C1=O -5.66%
COc1ccc(NC(=O)CCCCCN2C(=O)CCC2=O)cc1Cl -2.09%
O[C@H]1C[C@H](c2ccccc2)N(CC2CCCCC2)C[C@@H]1n1cc(C2CC2)nn1 -3.24%
Cc1ccc(C)c(N(C(=O)Cn2nnc3ccccc32)C(C(=O)NCc2ccco2)c2ccncc2)c1 (stereo not drawn) -2.7%
Cc1ccccc1N(C(=O)Cn1nnc2ccccc21)C(C(=O)NCc1ccco1)c1ccncc1 (stereo not drawn) -7.73% and -2.99%
CC(C)Oc1ccc(N2CC(C(=O)Nc3ccccc3C(=O)NC3CC3)CC2=O)cc1 (stereo not drawn) -13%
Cc1ccc2[nH]c(=O)c(C3=NN(C(=O)CCC(=O)O)C(c4cccs4)C3)c(-c3ccccc3)c2c1 (stereo not drawn) 2.41%
COC(=O)C(CC(=O)c1ccc(Cl)cc1)c1ccc(C(C)C)cc1 (stereo not drawn) 10.5%
O=C(CCCl)N(Cc1nc2ccccc2c(=O)[nH]1)Cc1cccs1 -7.06%
CC(C)NC(=O)N(Cc1ccccc1)Cc1cccs1 -1.49%
CN(CC(=O)Nc1cccc(F)c1)C(=O)c1ccccc1OCCOc1ccccc1 2.96%
O=C(NNC(=O)c1ccccc1C(=O)O)c1cc2ccccc2o1 19%
O=C(NNC(=O)c1cc2ccccc2o1)c1ccc(F)cc1 -2.65%
CC(=O)Nc1ccc(NC(=O)c2ccc(-c3ccc([N+](=O)[O-])cc3)o2)cc1 -7.43%
C=CCNC(=O)c1ccc(-c2ccc([N+](=O)[O-])cc2)o1 16.1%
CC1CCN(c2ccccc2NC(=S)NC(=O)C(C)(C)C)CC1 -4.59%
COc1ccc2c(CC(=O)NNC(=O)c3cccs3)coc2c1 5.01%
CCCC(C(=O)NC(C)(C)C)N(Cc1ccccc1)C(=O)c1snc(C(N)=O)c1N (stereo not drawn) 3.36%
Cc1nn(Cc2ccc(Cl)cc2Cl)c(C)c1NC(=O)c1nn(C)cc1Cl -2.6%
O=C(CCc1ccccc1)Nc1ccc(NS(=O)(=O)c2ccccc2)cc1 0.68%
Cc1c[n+]([O-])cc(C)c1[N+](=O)[O-] -3.91%
O=C(CCN1CCN(CCO)CC1)Nc1ccc(OCc2ccccc2)cc1 -0.21%
CC1(C)CC(=O)C2=C(C1)NCN(Cc1ccccc1)C2 0.39%
c1cc2c(cc1CN1CCOCC1)OCO2 11.3%
O=C(OCC(=O)N1CCCC1)c1c2c(nc3ccccc13)CCCCC2 -4.27%
NNC(=O)C1C(O)CCC2CN3CCc4c([nH]c5ccccc45)C3CC21 (stereo not drawn) -9.7%
C[C@@H]1ON(C)[C@H]2C[C@H]3c4[nH]c5ccccc5c4CCN3C[C@@H]12 -1.4%
